# Experimental data as given in PubChem BioAssay AID2061310 (National Center for Advancing Translational Sciences (NCATS), 2025).
# Inconclusive results are not listed. Where a call stands in place of a potency, no number is given. The source made the active and inactive calls. Calls come from the whole dose curve; as a rule, active = well fitted curve in the direction sought with a large enough effect; inconclusive = small, poorly fitted or top-dose-only effect, or another doubt; inactive = no such curve, though single readings can be large or run the other way.
# Target: Retinal dehydrogenase 2 (Homo sapiens) (UniProt O94788)
# Experiment: qHTS for Inhibitors of the Aldehyde Dehydrogenase Family (ALDH1A2) Validation screens
# Conditions: Potency: ALDH1A2 inhibition qHTS validation
row,SMILES,Potency
1,CC(C)N(CCC(=O)c1ccc2ccccc2c1)Cc1ccccc1,5.62 µM (active)
2,Cc1ccc(C(=O)Nc2cccc(C(=O)O)c2)cc1,inactive
3,CCOc1ccc(-c2cc(C(=O)N3CCN(c4ccccn4)CC3)c3ccccc3n2)cc1,inactive
4,CCOC(=O)CNS(=O)(=O)c1cc(-c2nnc(Nc3cccc(O)c3)c3ccccc23)ccc1C,inactive
5,CCOC(=O)CSc1nc2c(sc3ccccc32)c(=O)n1CCCN1CCCC1,inactive
6,CC(C)(C)c1ccc(S(=O)(=O)/C=C/C#N)cc1,2.82 µM (active)
7,N/C(=N\OC(=O)c1ccccc1)c1ccccn1,inactive
8,O=C(OC1C[C@@H]2CC3C[C@H](C1)N2CC3=O)c1c[nH]c2ccccc12 (some centres undefined),inactive
9,CCCN(CCC)C(=O)Cn1c(=O)n(-c2ccc(C)cc2)c(=O)c2ccc(C(=O)NCc3ccccc3Cl)cc21,inactive
